Ten compounds from PubChem BioAssay can be followed below.

The test is described as follows: JC-1 mitochondrial signal, unstimulated HepG2 cells – cell-based, JC-1 fluorescence, 24 h, 100 nL compound, profiling panel (AID 1167). Note: test concentration not given here. The following applies: HepG2 mitochondrial potential, higher = more signal.
With `O=C1C[C@]2(c3ccc([N+](=O)[O-])cc3)C(=O)N(Cc3ccccc3)c3cc(CO)ccc3[C@H]2N1CC12CC3CC(CC(C3)C1)C2`, the z-score is -0.821. Consider `Cc1c(NC(=O)/C(C#N)=C/C=C/c2ccc(N(C)C)cc2)c(=O)n(-c2ccccc2)n1C`, for which the z-score was -0.545. Compound `COCCOC(=O)N1C(=O)[C@@]2(c3ccccc31)[C@H](c1ccc(OCCO)cc1)N1[C@H](c3ccccc3)[C@H](c3ccccc3)OC(=O)[C@H]1[C@@H]2C(=O)Nc1nc2ccccc2s1` returned a z-score of -3.4.

For the compound `COCCCNC(=O)[C@@]1(Sc2ccc(C)cc2)CC(=O)N(Cc2cc(C(F)(F)F)cc(C(F)(F)F)c2)[C@@H]1c1ccc(CO)cc1`, the z-score was 0.967. The same measure for `CCCC[C@@H]1C[C@H]1[C@@H](NC(=O)c1ccccc1)c1ccc(Cl)cc1`: 0.229; for `CC(C)C(CO)N1C(=O)[C@]2(C)C3C(=O)OCCC/C=C\[C@H]3OC23C=CCN(c2ccc(Cl)cc2)C(=O)[C@@H]13` (stereo not given in full): -0.484; for `COC(=O)[C@@]1(Cc2ccc(OC)cc2)[C@H]2c3cc(C(=O)N4CCCC4)n(CCc4cc5ccccc5[nH]4)c3C[C@H]2CN1C(=O)c1ccccc1`: 0.877. The compound `CCCC[C@@H]1C[C@H]1[C@@H](NC(=O)c1cccnc1)c1ccc(-c2ccccc2)cc1` gave a z-score of -0.608.

`[N-]=[N+]=Nc1ccccc1[C@@H]1OC(c2ccc(OCCCO)cc2)=N[C@]1(CCS(=O)(=O)c1ccccc1)C(=O)NCCN1CCOCC1` yielded a z-score of 0.0652. `C[C@@H](OCc1ccccc1)C1NC(=O)[C@@]23C(=O)N[C@@H](Cc4ccccc4)C2[C@H](C)[C@@]2(C)O[C@H]2C3/C=C/C/C=C\CNC(=O)CNC1=O` (stereo not given in full): the z-score is -0.332.
